Records with an inconclusive call do not appear. Activity calls are given as the source filed them. Unless noted, calls follow the shape of the dose curve; as a rule, active = well fitted curve in the direction sought with a large enough effect in the repeat runs; inconclusive = weak or mixed curves; inactive = no such curve, though single readings can be large; an effect the other way counts as inactive or inconclusive.
Experiments:
[1] = target: Thyrotropin-releasing hormone receptor (Homo sapiens) (UniProt P34981); test: qHTS assay to identify small molecule agonists of the thyrotropin-releasing hormone receptor (TRHR) signaling pathway (AID 1346891; calls by dose curve; also: series mostly up to about 58 µM)
Chain of Thyrotropin-releasing hormone receptor (Homo sapiens) (P34981 whole entry, looked up): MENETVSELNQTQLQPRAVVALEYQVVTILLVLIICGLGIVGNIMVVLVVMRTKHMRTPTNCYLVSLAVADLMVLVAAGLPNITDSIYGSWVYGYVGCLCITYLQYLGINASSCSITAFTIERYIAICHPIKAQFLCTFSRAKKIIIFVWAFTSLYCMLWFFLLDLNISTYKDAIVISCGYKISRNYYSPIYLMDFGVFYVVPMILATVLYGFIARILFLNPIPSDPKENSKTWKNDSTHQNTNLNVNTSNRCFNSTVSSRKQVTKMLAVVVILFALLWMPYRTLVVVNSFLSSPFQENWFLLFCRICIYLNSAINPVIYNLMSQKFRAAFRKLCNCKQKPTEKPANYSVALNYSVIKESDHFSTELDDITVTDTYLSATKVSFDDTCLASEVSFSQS
Method in brief: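 Screening of agonists relied on calcium signalling in HEK293 cells expressing human TRHR: dye loading 2 h at 37 °C preceded compound addition and a 3-min fluorescence time course.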

[2] = Human pregnane X receptor (PXR) small molecule agonists, qHTS cell viability counter screen (AID 1346977); also: nearly all actives have a fitted effect of over 50% in size; also: potency is read from the fitted curve at half-maximal effect
Method in brief: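 Tox21 qHTS format; PXR-Luc HepG2, 2,000/well, charcoal-stripped FBS 5%. Cpd exposure 24hr. Read: CellTiter-Fluor fluorescence, multiplexed with luciferase.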

[3] = Caspase-3/7 induction in HepG2 cells by small molecules, qHTS assay (AID 1346978); also: nearly all actives have a fitted effect of over 15% in size
Method in brief: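 Caspase-3/7 induction was measured by Caspase-Glo 3/7 luminescence (30 min, room temperature) after a 17 hr compound exposure of wild-type HepG2 cells seeded at 2,000 per well and pre-incubated 5 hr.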

[4] = Caspase-3/7 induction in CHO-K1 cells by small molecules, qHTS cell viability counter screen (AID 1346979); also: nearly all actives have a fitted effect of over 35% in size; also: potency is read from the fitted curve at half-maximal effect
Method in brief: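 CellTiter-Fluor viability check, qHTS format: wild-type CHO-K1, 16hr compound treatment, 1hr reagent incubation, fluorescence read.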

[5] = Caspase-3/7 induction in CHO-K1 cells by small molecules, qHTS assay (AID 1346980); also: nearly all actives have a fitted effect of over 15% in size
Method in brief: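 Luminescent Caspase-Glo 3/7 read (30min, room temperature) quantified apoptosis induction. Cells were wild-type CHO-K1, treated with compound for 17hr at 37 C and 5% CO2.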

[6] = Caspase-3/7 induction in HepG2 cells by small molecules, qHTS cell viability counter screen (AID 1346981); also: series mostly up to about 92 µM; nearly all actives have a fitted effect of over 30% in size
Method in brief: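 Cell viability is measured as a cytotoxicity counter screen alongside the Caspase-Glo 3/7 readout in identical wells. Wild-type HepG2 cells are treated with test compounds for 16 hr at 37 C before CellTiter-Fluor addition and a 1-hr incubation.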

[7] = target: Nuclear receptor subfamily 1 group I member 2 (Homo sapiens) (UniProt O75469); test: Human pregnane X receptor (PXR) small molecule agonists, qHTS assay (AID 1346982); also: nearly all actives have a fitted effect of over 35% in size; also: potency is read from the fitted curve at half-maximal effect
Chain of Nuclear receptor subfamily 1 group I member 2 (Homo sapiens) (O75469 whole entry, looked up): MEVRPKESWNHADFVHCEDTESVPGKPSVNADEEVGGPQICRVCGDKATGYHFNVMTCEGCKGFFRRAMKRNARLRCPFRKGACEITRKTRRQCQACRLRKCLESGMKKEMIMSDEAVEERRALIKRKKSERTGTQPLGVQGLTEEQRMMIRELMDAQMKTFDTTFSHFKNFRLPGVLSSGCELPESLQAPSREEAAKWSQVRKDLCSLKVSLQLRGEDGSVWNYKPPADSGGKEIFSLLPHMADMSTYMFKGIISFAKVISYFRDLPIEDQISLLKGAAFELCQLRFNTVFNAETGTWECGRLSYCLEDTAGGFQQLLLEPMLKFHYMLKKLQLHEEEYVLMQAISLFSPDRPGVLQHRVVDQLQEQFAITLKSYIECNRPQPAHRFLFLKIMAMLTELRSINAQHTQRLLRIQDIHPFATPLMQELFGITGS
Method in brief: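 Cells: HepG2 stably carrying PXR-Luc. Medium held 5% charcoal-stripped FBS. Compounds in DMSO added after 5 hr plating, incubated 24 hr, then luminescence quantified with ONE-Glo.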
% is scaled to controls: 0 for no effect and ±100 for the full control effect.

C=CC(=O)OCCCCCCCCCC
inactive: outcome [1] | Potency [2] | Potency [3] | Potency [4] | Potency [5] | Potency [6] | Potency [7]

CC(C)CCCCCOC(=O)CS
inactive: outcome [1] | Potency [2] | Potency [3] | Potency [4] | Potency [5] | Potency [6]

Cc1c(Cl)cccc1Nc1ccccc1C(=O)O
inactive: outcome [1] | Potency [2] | Potency [3] | Potency [4] | Potency [5] | Potency [6]

O=C(O)c1cc(C(=O)O)cc([N+](=O)[O-])c1
inactive: outcome [1] | Potency [2] | Potency [3] | Potency [4] | Potency [5] | Potency [6] | Potency [7]

O=C(c1ccco1)N1CCNCC1
inactive: outcome [1] | Potency [2] | Potency [3] | Potency [4] | Potency [5] | Potency [6] | Potency [7]

CC(C)=CCC[C@H](C)CCO
inactive: outcome [1] | Potency [2] | Potency [3] | Potency [4] | Potency [5] | Potency [6] | Potency [7]

CO[C@@H]1[C@@H](O[C@@H]2O[C@H](C)[C@@H](O[C@H]3C[C@@](C)(O)[C@@H](O)[C@H](C)O3)[C@H](N(C)C)[C@H]2O)[C@@H](CC=O)C[C@@H](C)[C@@H](O[C@@H]2CC[C@H](N(C)C)[C@@H](C)O2)/C=C/C=C/C[C@@H](C)OC(=O)C[C@H]1OC(C)=O
active: Potency [2] 26.6 µM
inactive: outcome [1] | Potency [3] | Potency [4] | Potency [5] | Potency [6]

COC(=O)c1cc(Cl)ccc1[N+](=O)[O-]
inactive: outcome [1] | Potency [2] | Potency [3] | Potency [4] | Potency [5] | Potency [6]

Cc1c(N=C=O)cccc1N=C=O
inactive: outcome [1] | Potency [2] | Potency [3] | Potency [4] | Potency [5] | Potency [6] | Potency [7]

NCCOCCOCCN
inactive: outcome [1] | Potency [2] | Potency [3] | Potency [4] | Potency [5] | Potency [6] | Potency [7]

O=[N+]([O-])c1ccc(Cl)cc1Cl
inactive: outcome [1] | Potency [2] | Potency [3] | Potency [4] | Potency [5] | Potency [6] | Potency [7]

CC1=C(C)C(=O)C(CCCCC#CCCCC#CCO)=C(C)C1=O
active: Potency [4] 29.8 µM | Potency [7] 26.6 µM
inactive: outcome [1] | Potency [2] | Potency [3] | Potency [5] | Potency [6]

O=C(O)c1ccc(O)c(O)c1
inactive: outcome [1] | Potency [2] | Potency [3] | Potency [4] | Potency [5] | Potency [6] | Potency [7]

CC(O)C(C)O (stereo not drawn)
inactive: outcome [1] | Potency [2] | Potency [3] | Potency [4] | Potency [5] | Potency [6] | Potency [7]

C=CC(C)CCC=C(C)C (stereo not drawn)
inactive: outcome [1] | Potency [2] | Potency [3] | Potency [4] | Potency [5] | Potency [6] | Potency [7]

CCc1cnc(C(=O)O)c(C(=O)O)c1
inactive: outcome [1] | Potency [2] | Potency [3] | Potency [4] | Potency [5] | Potency [6] | Potency [7]

CCCCC(CC)COCCC#N (stereo not drawn)
inactive: outcome [1] | Potency [2] | Potency [3] | Potency [4] | Potency [5] | Potency [6] | Potency [7]

OCCCO
inactive: outcome [1] | Potency [2] | Potency [3] | Potency [4] | Potency [5] | Potency [6] | Potency [7]

CCCCCCCCCCCCCCCCCCCl
inactive: activation [1] -0.417% [at 5.23 µM] | activity change, negative = cytotoxicity [2] -2.79% [at 8.39 µM] | caspase activation [3] 0.121% [at 8.39 µM] | activity change, negative = cytotoxicity [4] -4.93% [at 8.39 µM] | caspase-3/7 activation [5] -1.95% [at 8.39 µM] | activity change, negative = cytotoxicity [6] -0.332% [at 8.39 µM] | activation [7] 17.1% [at 8.39 µM]

COC=O
inactive: activation [1] -1.05% [at 5.23 µM] | activity change, negative = cytotoxicity [2] 3.92% [at 8.39 µM] | caspase activation [3] -1.76% [at 8.39 µM] | activity change, negative = cytotoxicity [4] 2.52% [at 8.39 µM] | caspase-3/7 activation [5] -0.739% [at 8.39 µM] | activity change, negative = cytotoxicity [6] 7.73% [at 8.39 µM] | activation [7] -0.203% [at 8.39 µM]

N#Cc1ccc(CC(=O)c2cccc(C(F)(F)F)c2)cc1
inactive: outcome [1] | Potency [2] | Potency [3] | Potency [4] | Potency [5] | Potency [6]

CCCCCC1CCC(=O)O1 (stereo not drawn)
inactive: outcome [1] | Potency [2] | Potency [3] | Potency [4] | Potency [5] | Potency [6] | Potency [7]

CC(=O)S[C@H](C(=O)N[C@H]1Cc2ccccc2[C@H]2CCC[C@@H](C(=O)O)N2C1=O)C(C)C
inactive: outcome [1] | Potency [2] | Potency [3] | Potency [4] | Potency [5] | Potency [6] | Potency [7]

C=C[Si]1(C)O[Si](C)(C=C)O[Si](C)(C=C)O[Si](C)(C=C)O1 (stereo not drawn)
inactive: outcome [1] | Potency [2] | Potency [3] | Potency [4] | Potency [5]

CCCc1ccc(OC)cc1
inactive: outcome [1] | Potency [2] | Potency [3] | Potency [4] | Potency [5] | Potency [6] | Potency [7]

O=C(Nc1ccc2c(c1)Cc1ccccc1-2)C(F)(F)F
inactive: outcome [1] | Potency [2] | Potency [3] | Potency [4] | Potency [5] | Potency [6]
active: Potency [7] 34.4 µM

COc1ccc(/C=C/c2cc(OC)cc(=O)o2)cc1
active: Potency [7] 8.84 µM
inactive: outcome [1] | Potency [2] | Potency [3] | Potency [4] | Potency [5] | Potency [6]

CC(O)CN (stereo not drawn)
inactive: outcome [1] | Potency [2] | Potency [3] | Potency [4] | Potency [5] | Potency [6] | Potency [7]

CCCCCCCCOCCCN
inactive: outcome [1] | Potency [3] | Potency [4] | Potency [5] | Potency [6] | Potency [7]
active: Potency [2] 61.1 µM

SCCOCCOCCS
active: Potency [7] 4.86 µM
inactive: outcome [1] | Potency [2] | Potency [3] | Potency [4] | Potency [5] | Potency [6]
